Data: PubChem BioAssay (Tox21)
Where “and” joins values, the source holds several entries; their conditions need not be identical. Equal entries are not always repeated. Inconclusive results are not listed. The source holds several records for some structures; these can differ, active in one and inactive in another. Calls of active or inactive are those of the source. Unless noted, calls come from the whole dose curve; as a rule, active = well fitted curve in the direction sought with a large enough effect in the repeat runs; inconclusive = weak or mixed curves; inactive = no such curve, though single readings can be large; an effect the other way counts as inactive or inconclusive.

What was measured:
[1] = Human pregnane X receptor (PXR) small molecule agonists, qHTS cell viability counter screen (AID 1346977); note: nearly all actives have a fitted effect of over 50% in size; note: potency is the fitted concentration of half-maximal effect
How it was run: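 Viability counter screen: CellTiter-Fluor signal in PXR-Luc HepG2 cells, 24hr compound exposure, 37C, 5% CO2.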

[2] = Caspase-3/7 induction in HepG2 cells by small molecules, qHTS assay (AID 1346978); note: nearly all actives have a fitted effect of over 15% in size; note: potency is the fitted concentration of half-maximal effect
How it was run: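 Wild-type HepG2 cells, 2,000/well, settled 5 hr at 37 C and 5% CO2, then compound-treated for 17 hr; caspase-3/7 activity read by luminescent Caspase-Glo 3/7 after 30 min at room temperature.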

[3] = Caspase-3/7 induction in CHO-K1 cells by small molecules, qHTS cell viability counter screen (AID 1346979); note: nearly all actives have a fitted effect of over 35% in size; note: potency is the fitted concentration of half-maximal effect
How it was run: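 Viability readout by fluorescence (CellTiter-Fluor) on wild-type CHO-K1 cells exposed for 16hr at 37C and 5% CO2 to compounds delivered in DMSO; reagent incubated 1hr before reading.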

[4] = Caspase-3/7 induction in CHO-K1 cells by small molecules, qHTS assay (AID 1346980); note: nearly all actives have a fitted effect of over 15% in size
How it was run: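 Wild-type CHO-K1 cells exposed to compounds for 17hr at 37 C, 5% CO2. Caspase-3/7 activity then measured by Caspase-Glo 3/7 luminescence after 30min at room temperature.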

[5] = Caspase-3/7 induction in HepG2 cells by small molecules, qHTS cell viability counter screen (AID 1346981); note: nearly all actives have a fitted effect of over 30% in size; note: potency is the fitted concentration of half-maximal effect
How it was run: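 After a 5-hr attachment period at 37 C and 5% CO2, wild-type HepG2 cells received compounds in DMSO. Sixteen hours later CellTiter-Fluor was dispensed and the fluorescent signal quantified after a further hour.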

[6] = target: Nuclear receptor subfamily 1 group I member 2 (Homo sapiens) (UniProt O75469); assay: Human pregnane X receptor (PXR) small molecule agonists, qHTS assay (AID 1346982); note: nearly all actives have a fitted effect of over 35% in size; note: potency is the fitted concentration of half-maximal effect
How it was run: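 Tox21 qHTS; PXR-Luc HepG2; compounds pinned from DMSO; 24 hr, 37 C; ONE-Glo luciferase detection, 30 min room temperature.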

[7] = target: Acetylcholinesterase (Homo sapiens) (UniProt P22303); assay: Acetylcholinesterase (AChE) small molecule antagonists: colormetric cell-based qHTS assay (AID 1347395; calls by dose curve; note: nearly all actives have a fitted effect of over 30% in size; note: potency is the fitted concentration of half-maximal effect)
How it was run: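 Homogeneous whole-cell format. SH-SY5Y cells seeded overnight, dosed with compound (30 min, 37 C, 5% CO2), then given DTNB/acetylthiocholine cocktail for 90 min at 37 C; colorimetric signal.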

[8] = target: Acetylcholinesterase (Homo sapiens) (UniProt P22303); assay: Acetylcholinesterase (AChE) small molecule antagonists: enzyme-based qHTS assay (AID 1347397; calls by dose curve; note: nearly all actives have a fitted effect of over 55% in size); details: Potency: AChE enzyme activity inhibition
How it was run: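 In this quantitative HTS, compounds from the Tox21 10K collection were preincubated 30 min at ambient temperature with recombinant human AChE dispensed at 50 mU/mL. Hydrolysis of acetylthiocholine was then followed for 10 min by DTNB colour development.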

[9] = target: Acetylcholinesterase (Homo sapiens) (UniProt P22303); assay: Acetylcholinesterase (AChE) small molecule antagonists: fluorescence cell-based qHTS assay (AID 1347398; calls by dose curve; note: nearly all actives have a fitted effect of over 50% in size); details: Potency: AChE activity
How it was run: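 Cells (SH-SY5Y) attached overnight, were dosed with compound or DMSO vehicle for 30 min at 37 C, and then incubated 40 min at room temperature with acetylthiocholine and Thiolite Green; green fluorescence indexed AChE activity.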

[10] = target: Acetylcholinesterase (Homo sapiens) (UniProt P22303); assay: Acetylcholinesterase (AChE) small molecule antagonists: enzyme-based qHTS assay with human liver microsomes (AID 1347399; calls by dose curve; note: nearly all actives have a fitted effect of over 60% in size); details: Potency: qHTS inhibition
How it was run: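 Recombinant human AChE (50 mU/mL in the enzyme mix) and human liver microsomes (0.25 mg/mL final) were preincubated with compound and NADPH (0.25 mg/mL final) for 30 min at 37 C. Acetylthiocholine/DTNB was then added; thiocholine was read colorimetrically after 10 min at room temperature.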

[11] = target: Cytochrome P450 2D6 (Homo sapiens) (UniProt P10635); assay: Cytochrome P450 Family 2 Subfamily D Member 6 (CYP2D6) small molecule antagonists: luciferase reporter qHTS assay (AID 1671196); note: nearly all actives have a fitted effect of over 50% in size; note: potency is the fitted concentration of half-maximal effect
How it was run: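 Room-temperature luminescent CYP2D6 activity assay: compound preincubated 10 min with enzyme–substrate mix, NADPH-initiated reaction 1 h, detection reagent 20 min before reading.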

[12] = target: Cytochrome P450 2C19 (Homo sapiens) (UniProt P33261); assay: Cytochrome P450 Family 2 Subfamily C Member 19 (CYP2C19) small molecule antagonists: luciferase reporter qHTS assay (AID 1671197); note: nearly all actives have a fitted effect of over 65% in size; note: potency is the fitted concentration of half-maximal effect
How it was run: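 Inhibition of CYP2C19 was scored from loss of luminescence in a P450-Glo proluciferin substrate assay, NADPH-started and run 1 h at 37C, with ketoconazole as positive control.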

[13] = target: Cytochrome P450 2C9 (Homo sapiens) (UniProt P11712); assay: Cytochrome P450 Family 2 Subfamily C Member 9 (CYP2C9) small molecule antagonists: luciferase reporter qHTS assay (AID 1671198); note: nearly all actives have a fitted effect of over 50% in size; note: potency is the fitted concentration of half-maximal effect
How it was run: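 P450-Glo proluciferin substrate with CYP2C9 enzyme; 10 min RT preincubation, then NADPH regeneration 1 h at 37C; luciferin detection reagent 20 min RT, luminescence in relative luminescence units.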

[14] = target: Cytochrome P450 1A2 (Homo sapiens) (UniProt P05177); assay: Cytochrome P450 Family 1 Subfamily A Member 2 (CYP1A2) small molecule antagonists: luciferase reporter qHTS assay (AID 1671199); note: nearly all actives have a fitted effect of over 50% in size; note: potency is the fitted concentration of half-maximal effect
How it was run: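 Room-temperature CYP1A2 reaction with proluciferin substrate: compounds added from DMSO, 10 min preincubation, NADPH regeneration for 1 h. Luciferin detection reagent then added; luminescence recorded as RLU.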

[15] = target: Voltage-gated inwardly rectifying potassium channel KCNH2 (Homo sapiens) (UniProt Q12809); assay: Human Ether-a-go-go-Related Gene (hERG) channel small molecule antagonists: fluorescence cell-based qHTS assay (AID 1671200); note: nearly all actives have a fitted effect of over 50% in size; note: potency is the fitted concentration of half-maximal effect
How it was run: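 Thallium served as the potassium surrogate; its influx into dye-loaded U2OS cells carrying the channel was measured by fluorescence over 2 min.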

[16] = target: Cytochrome P450 3A4 (Homo sapiens) (UniProt P08684); assay: Cytochrome P450 Family 3 Subfamily A Member 4 (CYP3A4) small molecule antagonists: luciferase reporter qHTS assay (AID 1671201); note: nearly all actives have a fitted effect of over 50% in size; note: potency is the fitted concentration of half-maximal effect
How it was run: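 Relative luminescence units after 20 min with luciferin detection reagent served as read-out. Beforehand, CYP3A4 turned over a proluciferin substrate for 1 h at room temperature with NADPH regeneration, following 10 min compound preincubation.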

[17] = target: Nuclear receptor subfamily 1 group I member 2 (Rattus norvegicus) (UniProt Q9R1A7); assay: Rat pregnane X receptor (rPXR) activation by small molecules, qHTS assay (AID 1346983); details: rPXR luciferase reporter cells, One-Glo luminescence, 24 h; stronger effect = higher value; note: nearly all actives have a fitted effect of over 20% in size
How it was run: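 Cell-based rPXR activation assay: rPXR cells, 2,000 per well, rested 5hr at 37 C, then exposed to compounds in DMSO for 24 hr at 37 C. Luciferase activity read by One-Glo luminescence after 30 min at room temperature.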

[18] = target: Nuclear receptor subfamily 1 group I member 2 (Homo sapiens) (UniProt O75469); assay: CYP3A4 induction through human pregnane X receptor (PXR) by small molecules, qHTS assay (AID 1346984); note: nearly all actives have a fitted effect of over 40% in size; note: potency is the fitted concentration of half-maximal effect
How it was run: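 Cells (DPX-2; HepG2 with PXR element plus CYP3A4-promoter luciferase) settled 5hr, then were treated 24hr at 37C. A 3hr, 3uM-final Luciferin-IPA step preceded luminescence measurement with One-Glo.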

[19] = target: Nuclear receptor subfamily 1 group I member 2 (Homo sapiens) (UniProt O75469); assay: Human pregnane X receptor (PXR) activation by small molecules, qHTS assay (AID 1346985); note: nearly all actives have a fitted effect of over 40% in size
How it was run: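 DPX-2 cells (HepG2 co-transfected with a PXR response element and a CYP3A4-promoter luciferase construct) were seeded at 2,000 per well, rested 5 hr at 37C, then exposed to DMSO-dissolved compounds for 24 hr. Activation was read as luciferase luminescence.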
% is set by controls: 0 for no effect and ±100 for the full control effect.

Sequence of Nuclear receptor subfamily 1 group I member 2 (Homo sapiens) (O75469 whole entry, looked up): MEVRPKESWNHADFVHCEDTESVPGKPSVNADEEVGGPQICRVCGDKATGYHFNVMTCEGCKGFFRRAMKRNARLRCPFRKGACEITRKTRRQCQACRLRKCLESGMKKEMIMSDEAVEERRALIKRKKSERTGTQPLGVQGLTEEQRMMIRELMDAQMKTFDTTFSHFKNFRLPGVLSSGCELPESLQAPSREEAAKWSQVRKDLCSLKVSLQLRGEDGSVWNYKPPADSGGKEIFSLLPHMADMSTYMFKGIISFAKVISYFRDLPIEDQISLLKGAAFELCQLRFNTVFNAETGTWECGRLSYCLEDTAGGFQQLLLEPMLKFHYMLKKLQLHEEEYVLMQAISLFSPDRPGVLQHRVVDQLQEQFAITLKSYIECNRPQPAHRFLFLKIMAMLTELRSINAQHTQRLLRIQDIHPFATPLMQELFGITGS
Sequence of Cytochrome P450 1A2 (Homo sapiens) (P05177 whole entry, looked up): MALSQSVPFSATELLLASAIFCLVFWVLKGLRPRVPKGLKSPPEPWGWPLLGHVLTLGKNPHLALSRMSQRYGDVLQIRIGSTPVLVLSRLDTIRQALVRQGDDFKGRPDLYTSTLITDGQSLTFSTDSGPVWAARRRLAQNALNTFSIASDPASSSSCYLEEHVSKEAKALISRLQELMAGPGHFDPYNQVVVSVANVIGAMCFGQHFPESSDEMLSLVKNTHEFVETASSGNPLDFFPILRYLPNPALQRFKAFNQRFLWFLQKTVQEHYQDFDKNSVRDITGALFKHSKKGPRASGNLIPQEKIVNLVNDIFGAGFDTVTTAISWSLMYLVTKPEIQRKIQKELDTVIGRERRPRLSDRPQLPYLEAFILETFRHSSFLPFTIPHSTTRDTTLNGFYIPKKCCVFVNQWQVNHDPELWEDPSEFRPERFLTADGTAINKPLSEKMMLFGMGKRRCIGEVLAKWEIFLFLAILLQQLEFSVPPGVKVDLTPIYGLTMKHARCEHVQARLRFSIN
Sequence of Cytochrome P450 2C9 (Homo sapiens) (P11712 whole entry, looked up): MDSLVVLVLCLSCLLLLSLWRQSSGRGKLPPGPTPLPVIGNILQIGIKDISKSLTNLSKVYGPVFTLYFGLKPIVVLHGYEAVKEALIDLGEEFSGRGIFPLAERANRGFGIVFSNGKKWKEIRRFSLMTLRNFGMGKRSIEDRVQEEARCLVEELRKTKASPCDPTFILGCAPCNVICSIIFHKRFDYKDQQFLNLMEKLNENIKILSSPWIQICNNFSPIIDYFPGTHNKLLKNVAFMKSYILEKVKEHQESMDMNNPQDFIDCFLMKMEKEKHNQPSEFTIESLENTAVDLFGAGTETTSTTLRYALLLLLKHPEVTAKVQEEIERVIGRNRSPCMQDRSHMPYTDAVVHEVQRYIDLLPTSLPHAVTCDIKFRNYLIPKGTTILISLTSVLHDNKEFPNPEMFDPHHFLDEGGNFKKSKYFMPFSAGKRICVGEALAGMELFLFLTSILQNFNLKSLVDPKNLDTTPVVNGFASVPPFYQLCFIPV
Sequence of Acetylcholinesterase (Homo sapiens) (P22303 whole entry, looked up): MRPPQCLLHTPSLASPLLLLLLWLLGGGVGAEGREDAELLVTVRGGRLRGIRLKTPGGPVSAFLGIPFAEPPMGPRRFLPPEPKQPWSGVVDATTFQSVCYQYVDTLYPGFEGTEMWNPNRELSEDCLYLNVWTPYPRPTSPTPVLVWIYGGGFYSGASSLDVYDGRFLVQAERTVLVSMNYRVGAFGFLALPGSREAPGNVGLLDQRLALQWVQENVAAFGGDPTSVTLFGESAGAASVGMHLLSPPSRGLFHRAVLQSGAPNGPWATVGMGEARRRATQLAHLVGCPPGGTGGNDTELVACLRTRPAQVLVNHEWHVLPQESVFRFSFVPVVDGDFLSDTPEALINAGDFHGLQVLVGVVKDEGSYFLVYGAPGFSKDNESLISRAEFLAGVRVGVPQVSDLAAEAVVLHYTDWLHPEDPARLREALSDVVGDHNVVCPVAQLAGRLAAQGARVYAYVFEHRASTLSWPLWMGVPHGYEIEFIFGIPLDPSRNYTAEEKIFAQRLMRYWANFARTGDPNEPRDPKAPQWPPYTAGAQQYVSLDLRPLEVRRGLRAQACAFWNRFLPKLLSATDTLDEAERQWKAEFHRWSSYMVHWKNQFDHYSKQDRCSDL
Sequence of Nuclear receptor subfamily 1 group I member 2 (Rattus norvegicus) (Q9R1A7 whole entry, looked up): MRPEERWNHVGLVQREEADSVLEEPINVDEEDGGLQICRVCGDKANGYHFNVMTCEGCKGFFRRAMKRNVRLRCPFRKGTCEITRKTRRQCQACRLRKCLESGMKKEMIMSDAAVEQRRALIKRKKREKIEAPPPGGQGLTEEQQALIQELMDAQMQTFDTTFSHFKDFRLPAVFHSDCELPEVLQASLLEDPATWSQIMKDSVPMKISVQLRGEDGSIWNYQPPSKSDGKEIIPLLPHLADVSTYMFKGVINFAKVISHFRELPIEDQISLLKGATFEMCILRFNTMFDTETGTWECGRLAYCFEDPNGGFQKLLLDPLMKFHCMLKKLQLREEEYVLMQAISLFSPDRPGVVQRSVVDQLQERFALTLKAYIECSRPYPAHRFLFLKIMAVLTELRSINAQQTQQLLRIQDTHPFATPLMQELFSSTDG
Sequence of Cytochrome P450 2D6 (Homo sapiens) (P10635 whole entry, looked up): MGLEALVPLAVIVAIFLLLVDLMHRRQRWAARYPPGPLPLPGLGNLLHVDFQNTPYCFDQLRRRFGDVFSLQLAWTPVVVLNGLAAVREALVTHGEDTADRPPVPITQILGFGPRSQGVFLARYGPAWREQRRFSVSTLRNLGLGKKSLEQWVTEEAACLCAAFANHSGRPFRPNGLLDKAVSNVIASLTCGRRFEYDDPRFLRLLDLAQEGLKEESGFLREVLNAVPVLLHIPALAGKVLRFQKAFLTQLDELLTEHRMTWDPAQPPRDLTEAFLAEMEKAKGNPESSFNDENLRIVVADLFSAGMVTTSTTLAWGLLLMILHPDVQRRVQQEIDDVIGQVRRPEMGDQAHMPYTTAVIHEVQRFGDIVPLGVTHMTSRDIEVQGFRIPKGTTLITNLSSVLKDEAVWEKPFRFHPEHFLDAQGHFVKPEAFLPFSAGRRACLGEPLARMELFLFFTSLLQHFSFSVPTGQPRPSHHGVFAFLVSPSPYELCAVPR
Sequence of Cytochrome P450 2C19 (Homo sapiens) (P33261 whole entry, looked up): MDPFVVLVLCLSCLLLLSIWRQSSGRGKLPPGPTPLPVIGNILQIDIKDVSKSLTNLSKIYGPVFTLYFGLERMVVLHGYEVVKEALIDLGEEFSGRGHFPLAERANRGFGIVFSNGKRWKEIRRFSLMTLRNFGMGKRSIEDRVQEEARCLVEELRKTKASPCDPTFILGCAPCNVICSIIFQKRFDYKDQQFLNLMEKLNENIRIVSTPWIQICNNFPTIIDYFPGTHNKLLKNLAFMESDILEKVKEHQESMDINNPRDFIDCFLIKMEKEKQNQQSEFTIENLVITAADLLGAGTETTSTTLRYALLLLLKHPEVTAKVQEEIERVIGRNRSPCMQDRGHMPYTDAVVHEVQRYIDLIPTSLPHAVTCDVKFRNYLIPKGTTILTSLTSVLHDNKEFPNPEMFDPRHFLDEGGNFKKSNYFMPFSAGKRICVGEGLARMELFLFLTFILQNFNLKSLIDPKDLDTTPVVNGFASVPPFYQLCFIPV
Sequence of Voltage-gated inwardly rectifying potassium channel KCNH2 (Homo sapiens) (Q12809 whole entry, looked up): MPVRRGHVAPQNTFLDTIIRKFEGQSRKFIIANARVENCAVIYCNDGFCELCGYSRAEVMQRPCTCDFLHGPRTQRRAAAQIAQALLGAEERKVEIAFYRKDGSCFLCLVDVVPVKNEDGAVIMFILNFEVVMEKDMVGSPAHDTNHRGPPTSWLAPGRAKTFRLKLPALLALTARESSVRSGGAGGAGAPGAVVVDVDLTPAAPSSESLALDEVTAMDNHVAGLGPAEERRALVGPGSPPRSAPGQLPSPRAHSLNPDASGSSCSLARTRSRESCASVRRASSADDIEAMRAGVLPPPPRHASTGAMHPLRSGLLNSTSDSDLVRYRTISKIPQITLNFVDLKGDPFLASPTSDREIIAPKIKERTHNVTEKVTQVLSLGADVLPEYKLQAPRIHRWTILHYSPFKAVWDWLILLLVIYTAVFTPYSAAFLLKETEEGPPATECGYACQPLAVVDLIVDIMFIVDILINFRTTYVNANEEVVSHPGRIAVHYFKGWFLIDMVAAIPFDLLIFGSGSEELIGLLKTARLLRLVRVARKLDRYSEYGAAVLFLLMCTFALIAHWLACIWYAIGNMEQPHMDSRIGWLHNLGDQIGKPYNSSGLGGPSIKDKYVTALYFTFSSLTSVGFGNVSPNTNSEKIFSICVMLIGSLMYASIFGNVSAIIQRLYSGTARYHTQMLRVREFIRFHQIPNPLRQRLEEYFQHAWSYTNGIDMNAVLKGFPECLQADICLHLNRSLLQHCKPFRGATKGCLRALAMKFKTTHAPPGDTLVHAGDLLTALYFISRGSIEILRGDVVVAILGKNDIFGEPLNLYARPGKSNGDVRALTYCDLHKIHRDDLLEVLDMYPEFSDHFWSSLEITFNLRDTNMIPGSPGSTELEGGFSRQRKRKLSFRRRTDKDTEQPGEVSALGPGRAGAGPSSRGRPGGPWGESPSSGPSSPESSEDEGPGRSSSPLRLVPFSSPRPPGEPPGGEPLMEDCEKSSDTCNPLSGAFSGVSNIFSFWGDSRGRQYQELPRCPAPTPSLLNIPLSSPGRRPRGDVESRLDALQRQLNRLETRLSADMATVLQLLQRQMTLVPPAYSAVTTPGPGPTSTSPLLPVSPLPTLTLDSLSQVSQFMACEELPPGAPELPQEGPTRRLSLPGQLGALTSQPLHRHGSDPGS

O=C1CCCO1
34.7 µM (active) and inactive: Potency [14]
inactive: Potency [1] | Potency [2] | Potency [3] | Potency [4] | Potency [5] | Potency [6] | Potency [7] | Potency [8] | Potency [9] | Potency [10] | Potency [11] | Potency [12] | Potency [13] | Potency [15] | Potency [16]

CN(C)P(=O)(N(C)C)N(C)C
inactive: Potency [1] | Potency [2] | Potency [3] | Potency [4] | Potency [5] | Potency [6] | Potency [7] | Potency [8] | Potency [9] | Potency [10] | Potency [11] | Potency [12] | Potency [13] | Potency [14] | Potency [15] | Potency [16]

COP(=S)(OC)Oc1ccc(S(=O)(=O)N(C)C)cc1
34.4 µM (active) and inactive: Potency [6]
inactive: Potency [1] | Potency [2] | Potency [3] | Potency [4] | Potency [5] | max activation [17] -2.31% | Potency [18] | outcome [19] | Potency [8] | Potency [10] | Potency [15]
active: Potency [7] 39.9 µM | Potency [11] 35.6 µM | Potency [12] 79.6 nM and 55 nM | Potency [13] 356 nM and 490 nM | Potency [16] 7.96 µM and 6.92 µM
31.7 µM (active) and inactive: Potency [14]

COP(=S)(OC)Oc1ccc(Sc2ccc(OP(=S)(OC)OC)cc2)cc1
inactive: Potency [1] | Potency [2] | Potency [3] | Potency [4] | Potency [5] | max activation [17] 1.76% | Potency [18] | outcome [19] | Potency [7] | Potency [8] | Potency [9] | Potency [10] | Potency [14] | Potency [15] | Potency [16]
24.3 µM (active) and inactive: Potency [6]
63.3 µM (active) and inactive: Potency [11]
active: Potency [12] 3.17 µM and 4.9 µM | Potency [13] 5.64 µM and 11 µM

CC(C)Nc1ccc(Nc2ccccc2)cc1
inactive: Potency [2] | Potency [4] | Potency [7] | Potency [8] | Potency [10]
active: Potency [1] 20 µM and 27.3 µM | Potency [3] 24.2 µM and 38.6 µM | Potency [5] 38.4 µM and 61.1 µM | Potency [6] 4.31 µM and 5.45 µM | Potency [18] 14.1 µM | Potency [11] 8.91 µM and 10 µM | Potency [12] 3.16 µM and 3.99 µM | Potency [13] 501 nM and 1.12 µM | Potency [14] 35.5 µM and 35.6 µM | Potency [15] 24.4 µM | Potency [16] 12.6 µM and 28.3 µM

Cc1ccc([N+](=O)[O-])cc1
inactive: Potency [1] | Potency [2] | Potency [3] | Potency [4] | Potency [5] | Potency [6] | Potency [7] | Potency [8] | Potency [9] | Potency [10] | Potency [11] | Potency [12] | Potency [13] | Potency [14] | Potency [15] | Potency [16]

CC(O)CN(CC(C)O)CC(C)O (stereo not given)
inactive: Potency [1] | Potency [2] | Potency [3] | Potency [4] | Potency [5] | Potency [6] | Potency [7] | Potency [8] | Potency [9] | Potency [10] | Potency [11] | Potency [12] | Potency [13] | Potency [14] | Potency [15] | Potency [16]

CCC1(c2ccc(N)cc2)CCC(=O)NC1=O (stereo not given)
active: Potency [16] 31.7 µM and 13.8 µM
inactive: Potency [1] | Potency [2] | Potency [3] | Potency [4] | Potency [5] | Potency [6] | max activation [17] -2.76% | Potency [18] | outcome [19] | Potency [7] | Potency [8] | Potency [10] | Potency [11] | Potency [12] | Potency [13] | Potency [14] | Potency [15]

C=C(C)C#N
inactive: Potency [1] | Potency [2] | Potency [3] | Potency [4] | Potency [5] | Potency [6] | Potency [7] | Potency [8] | Potency [9] | Potency [10] | Potency [11] | Potency [12] | Potency [13] | Potency [14] | Potency [15] | Potency [16]

COC(=O)Nc1nc2ccccc2[nH]1
inactive: Potency [1] | Potency [4] | Potency [5] | Potency [7] | Potency [8] | Potency [9] | Potency [10] | Potency [11] | Potency [12] | Potency [15]
active: Potency [6] 54.5 µM | Potency [14] 11.2 µM and 20 µM
6.11 µM (active) and inactive: Potency [2]
inactive and 71 µM (active): Potency [13]
